Bioassay records: PubChem, National Center for Advancing Translational Sciences (NCATS)
Compounds with a hit are over-represented: about 3.2% of the library has one in this group of screens.
ERK AVP block: blocks ERK signaling stimulated by vasopressin; HEK293-V1b, vasopressin-stimulated pERK AlphaScreen; Potency, µM (titrated, usually from 57.5 µM), without a hit: at the top dose activity, negative = inhibition, hits mostly inhibitors; 72,000 tested, 0.99% active; also: potency is read from the fitted curve at half-maximal effect; % is scaled to controls: 0 for no effect and ±100 for the full control effect; nearly all actives have a fitted effect of over 55% in size
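Phosphorylated ERK1/2 detected via AlphaScreen bead proximity in lysates of V1b-expressing HEK293 cells given 25 nM vasopressin for 5 min after 30 min compound exposure (37 °C). AC50 from Hill equation; basal DMSO 0%, vasopressin 100%.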
CRE Fsk mod: alters forskolin-stimulated CRE reporter signaling in CHO cells. CHO CRE-bla reporter (cAMP response element driving beta-lactamase), forskolin EC10, beta-lactamase ratio. Potency, µM (series often up to 38.2 µM), without a hit: at the highest dose activity change, negative = inhibition, hits mostly activators. 71,000 tested, 2.5% active; active = well fitted activation curve with a large enough effect in the signal ratio, with a control signal flat, not every such curve was filed as active; inconclusive = small, poorly fitted or top-dose-only effect, or effect the other way, or a change in a side signal; the % refers to the signal ratio; also: potency is read from the fitted curve at half-maximal effect; % of control where 0% means no effect
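Reporter-gene assay: CHO cells with beta-lactamase behind cAMP responsive elements, co-treated with compound and EC10 NKH 477 for 3 hours at 37 degrees Celsius. Activity came from the 460/530 nm CCF4 emission ratio.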
15-hLO-2 inh: inhibitors of human 15-lipoxygenase 2 (ALOX15B) | O15296 | purified 15hLO-2, xylenol orange hydroperoxide absorbance | Potency, µM (series often up to 57.1 µM), for inactives: at the highest dose activity change, negative = inhibition, most hits filed as inhibitors | 110,000 tested, 0.56% active; also: potency is read from the fitted curve at half-maximal effect; % is scaled to controls: 0 for no effect and ±100 for the full control effect; nearly all actives have a fitted effect of over 60% in size
Target sequence (O15296 whole entry, looked up): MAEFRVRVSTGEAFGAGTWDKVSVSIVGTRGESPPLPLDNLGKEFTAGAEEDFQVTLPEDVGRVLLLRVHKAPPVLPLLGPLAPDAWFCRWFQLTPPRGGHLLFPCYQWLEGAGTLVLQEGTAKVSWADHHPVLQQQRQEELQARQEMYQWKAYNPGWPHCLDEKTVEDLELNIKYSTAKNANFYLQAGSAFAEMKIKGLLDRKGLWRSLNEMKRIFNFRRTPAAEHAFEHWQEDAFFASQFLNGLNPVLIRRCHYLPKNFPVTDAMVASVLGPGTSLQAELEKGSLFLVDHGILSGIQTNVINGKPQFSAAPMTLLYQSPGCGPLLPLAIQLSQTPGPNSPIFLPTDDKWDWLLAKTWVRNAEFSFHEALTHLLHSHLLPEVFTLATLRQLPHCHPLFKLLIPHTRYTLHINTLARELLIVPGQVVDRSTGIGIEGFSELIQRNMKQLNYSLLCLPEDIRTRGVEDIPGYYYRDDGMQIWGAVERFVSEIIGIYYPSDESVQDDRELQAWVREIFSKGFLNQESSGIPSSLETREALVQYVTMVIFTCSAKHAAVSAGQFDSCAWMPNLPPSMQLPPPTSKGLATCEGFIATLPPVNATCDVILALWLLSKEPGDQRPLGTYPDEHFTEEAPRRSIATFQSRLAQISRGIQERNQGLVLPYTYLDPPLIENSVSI
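Purified human 15hLO-2 (50 nM) preincubated 15 min with compound, then 45 uM arachidonic acid for 90 min at RT in 25 mM Hepes pH 7.5, 0.01% Triton X-100. Hydroperoxide detected by Fe-xylenol orange; 573/405 nm absorbance ratio.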
15-hLO inh: blocks human 15-lipoxygenase activity. Potency, µM (highest dose often 57.1 µM), inactives show at the highest dose activity change, negative = inhibition, actives largely listed as inhibitors. 74,000 tested, 1.4% active. purified 15hLO-1, xylenol orange hydroperoxide absorbance; also: potency is read from the fitted curve at half-maximal effect; % is scaled to controls: 0 for no effect and ±100 for the full control effect; nearly all actives have a fitted effect of over 55% in size
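Purified human 15hLO-1 (40 nM final) in 25 mM Hepes pH 7.5, 0.01% Triton X-100 was preincubated with compound 15 min at room temperature, then reacted 6 min with 50 uM arachidonic acid; hydroperoxide detected by Fe-XO, 573/405 nm absorbance ratio.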
CHO via 24h: cytotoxicity in CRE-bla CHO cells at 24 h | shares compounds with CRE Fsk mod | CRE-bla CHO viability, ATP luminescence, 24 h | activity, negative = viability loss, % at 46.1 µM | 120 tested, under 10 active
CHO via 40h: cytotoxicity in CRE-bla CHO cells at 40 h; Potency, µM, for the others: max response, most hits filed as inhibitors; AID 906; CRE-bla CHO viability, ATP luminescence, 40 h; shares compounds with CRE Fsk mod; 120 tested, under 10 active
CRE-luc potent: boosts CRE luciferase signal in HEK293 cells | shares compounds with CRE Fsk mod | HEK293 CRE-luc2P, NKH477 EC10 potentiation, luminescence, 4 h | Potency, µM (series often up to 38.3 µM), inactives show top-dose activity, positive = activation, actives largely listed as activators | 120 tested, 80% active
An asterisk follows results filed as active; ? = inconclusive; / = no result given; [ ] = dose if it differs, or a comment. Unless noted, calls follow the shape of the dose curve; as a rule, active = well fitted curve in the direction sought with a large enough effect; inconclusive = small, poorly fitted or top-dose-only effect, or another doubt; inactive = no such curve, though single readings can be large; an effect the other way counts as inactive or inconclusive.

SMILES	ERK AVP block	CRE Fsk mod	15-hLO-2 inh	15-hLO inh	others
Nc1nc2ccc(Cl)cc2c2nc(-c3ccco3)nn12	?	0.2µM*	4%	18%	CHO via 24h=-26;CHO via 40h=?;CRE-luc potent=?
C[C@@]12CC[C@H](O)C[C@@H]1CC[C@H]1[C@H]2C[C@@H](O)[C@]2(C)[C@@H](C3=CC(=O)OC3)CC[C@@]12O	/	-5%	/	/
Clc1ccc(N2C[C@H]3CC[C@@H](C2)N3)nn1	9%	2%	-2%	11%
COC(=O)[C@]1(C)CC[C@@]2(C)CC[C@@]3(C)C4=CC=C5C(=CC(=O)C(O)=C5C)[C@@]4(C)CC[C@@]3(C)C2C1 (stereo partly drawn)	-19%	/	4µM*	2µM*
COC(=O)c1c(N)n(Cc2ccc(OC)cc2)c2nc3ccccc3nc12	-26%	16µM*	-15%	-19%
C[C@@]12CC[C@H]3[C@@H](CCC4=CC(=O)CC[C@]43C)[C@H]1CCC2=O	/	4%	/	/
N#CC(C#N)=Cc1ccc([N+](=O)[O-])c(O)c1	15%	5%	-17%[0.0915 µM]	-25%
[Cd+2].[Cl-].[Cl-]	-9%	?	/	13µM*
COc1ccc(Cc2nccc3cc(OC)c(OC)cc23)cc1OC	44%	0.16µM*	-4%	?	CHO via 24h=?;CHO via 40h=?;CRE-luc potent=0.71µM*
CCCN1CC[C@@H]2c3cc(O)ccc3CC[C@H]21	3%	-3%	2%	4%
O=C1C(Cl)=C(N2CCCCCC2)C(=O)N1c1ccccc1	31%	11%	-15%	5µM*
Nc1c(C(=O)OCC2CCCO2)c2nc3ccccc3nc2n1Cc1cccs1 (stereo not drawn)	-22%	10µM*	-23%	-17%
Cc1ccc(CS(=O)(=O)CCC(=O)N2CCC3(CC2)OCCO3)cc1	11%	1%	3%	5%
N#CC1=C(N)Oc2n[nH]c(-c3cccs3)c2C1c1ccsc1 (stereo not drawn)	?	-6%	-13%	4µM*
C[C@@H]1O[C@@H](O[C@H]2C[C@@H](O)[C@]3(CO)[C@@H]4[C@@H](O)C[C@]5(C)[C@H](C6=CC(=O)OC6)CC[C@@]5(O)[C@H]4CC[C@@]3(O)C2)[C@H](O)[C@H](O)[C@@H]1O	-4%	1%	-6%	-5%
Cc1ccc(O)cc1	-22%	-8%	-1%	8%
CC[C@@H]1CN2CC[C@@H]1C[C@H]2[C@@H](O)c1ccnc2ccc(OC)cc12	/	-21%	/	/
C=CCn1c(O)c(C(CC)=NCc2cc(OC)cc(OC)c2)c(=O)[nH]c1=O	?	10µM*	-13%[11.4 µM]	-1%
O[N+]1=CC=CCC1=S.On1ccccc1=S.[Zn]	?	/	?	2.5µM*
CN1CCN(c2ccc3nc(-c4ccc5nc(-c6ccc(O)cc6)[nH]c5c4)[nH]c3c2)CC1	1%[11.5 µM]	?	39%[11.4 µM]	28%[11.4 µM]
C=CC1CC=CCC1 (stereo not drawn)	16%	-9%	2%	32µM*
C=C(C)[C@H]1[C@H]2OC(=O)[C@@H]1[C@]1(O)C[C@H]3O[C@]34C(=O)O[C@H]2[C@]14C	/	-9%	/	/
